# Values joined by “and” are separate entries in the source; they are usually repeats but may differ in a detail not shown here. Equal values may be shown once. Results filed as inconclusive are left out. Values without a mark were called inactive. Calls come from the whole dose curve; as a rule, active = well fitted cell-killing curve with a large enough effect; inconclusive = small, poorly fitted or top-dose-only effect; inactive = flat fitted curve, though single readings scatter.
# Test: Cell Viability - Renal Proximal Tubule (AID 545);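 note: 0% = DMSO only and -100% = 100 µM tamoxifen; nearly all actives have a fitted effect of over 40% in size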
# Details: renal proximal tubule cells viability, primary cells of rat origin; at 91.7 µM (top of the series)
# Description: NIH Chemical Genomics Center [NCGC]
# NIH Molecular Libraries Screening Centers Network [MLSCN]
# National Institutes of Environmental Health Sciences [NIEHS]
# National Toxicology Program [NTP]
# We have developed a 1536-well cell-based assay for quantitative high throughput screening (qHTS) against a number of cell lines to determine in vitro cytotoxicity of small molecules. This particular assay uses the renal proximal tubule cells which are derived from normal kidney cells freshly isolated from rat.
# NCGC Assay Protocol Summary:
# The CellTiter-Glo luminescent cell viability assay (Promega) is a homogeneous method to measure the number of viable cells in culture. The end point readout of this assay is based on quantitation of intracellular ATP, an indicator of metabolic activity, using the luciferase reaction. Luciferase catalyzes the oxidation of beetle Luciferin to oxyluciferin and light in the presence of ATP. The luminescent signal is proportional to amount of ATP present.
# Using the CellTiter-Glo luminescent cell viability assay, the amount of cellular ATP was measured in the renal proximal tubule cells with complete culture medium following compound treatment for 40 hours. The assay was performed in opaque white Kalypsys 1536-well plates. In the screen, tamoxifen and doxorubicin were used as positive controls. Library compounds were measured for their ability to cause acute toxicity in the cell line, as reflected by a decrease in intracellular ATP levels, in a concentration-dependent manner. […] AC50 values were determined from concentration-response data modeled with the standard Hill equation.
# qHTS protocol for CellTiter Glo renal proximal tubule cell assay
# [Step] [Parameter] [Value] [Description]
# 1. Reagent; 5 uL; 1000 renal proximal tubule cells/well
# 2. Time; 5 hr; 37 °C incubation
# 4. Controls; 23 nL; Tamoxifen 0.34 uM to 100 uM & Doxorubicin 0.02 nM to 100 uM
# 5. Time; 40 hr; 37 °C incubation
# 6. Reagent; 5 uL; CellTiter Glo reagent
# 7. Time; 20 min; Room Temperature
# 8. Detection; Luminescence; Viewlux plate reader
# Keywords: cell viability, cytotoxicity, renal proximal tubule cells, luminescence, NTPHTS, NTPHTS_NCGC, NIEHS, EPA, DSSTox, MLSMR, MLSCN, NIH Roadmap, qHTS, NCGC
row,SMILES,"activity change, negative = cytotoxicity"
1,CC1(C)CC(N=C=O)CC(C)(CN=C=O)C1 (stereo not given),13.5%
2,O=C(O)c1ccccc1C(c1ccc(O)cc1)c1ccc(O)cc1,1.41%
3,O=C(O)c1ccccc1,-3.81%
4,c1ccc2scnc2c1,-4.16%
5,C=CC(=C)CCC=C(C)C,6.82%
6,CC(C)=CCCC(C)CCO (stereo not given),-2.53%
7,C=C(C)C1CC=C(C)C(O)C1 (stereo not given),6.86%
8,Cc1cccc([N+](=O)[O-])c1C,0.624%
9,COc1cc(/C=C/c2ccccc2)oc(=O)c1,-15.2%
10,CC12CCC(CC1=O)C2(C)C (stereo not given),-5.29%
11,CCCCCCCCCCCCCC(=O)O,-23%
12,O=C1c2ccccc2C(=O)C1c1ccc2ccccc2n1,-13.3%
13,COC(=O)c1ccc(C=O)cc1,-14.2%
14,CC1=CC(C)(C)Nc2ccccc21,-6.6% and -0.974%
15,C=CCOC(=O)c1ccccc1C(=O)OCC=C,-7.06%
16,Cc1ccccc1C,-2.71% and -0.376%
17,c1ccc2c(c1)c1cccc3ccc4cccc2c4c31,-12.3%
18,COCC(=O)O,-6.52%
19,Cc1ccc([N+](=O)[O-])c(C)c1,-0.903%
20,O=C1CCc2ccccc2O1,-10.3%

row,SMILES,"activity change, negative = cytotoxicity"
1,Clc1cc(Cl)c(Cl)c(Cl)c1Cl,-5.98%
2,CN(C)CCCCCCN(C)C,-0.404%
3,COc1c2ccoc2cc2oc(=O)ccc12,-16.3%
4,C[C@H](CCC(=O)O)[C@H]1CC[C@H]2[C@@H]3CC[C@@H]4C[C@H](O)CC[C@]4(C)[C@H]3CC[C@]12C,-4.96%
5,CCCCC(CC)CN (stereo not given),-8.31% and 1.31%
6,COC(=O)CCCCC(=O)OC,5.83%
7,C=CCc1ccc(OC)c(OC)c1,-5.61%
8,CN(C)C=O,-1.87% and 6.39%
9,C1OCOCO1,-10.6%
10,O=C(/C=C/c1ccc(O)c(O)c1)O[C@@H](C(=O)O)[C@@H](OC(=O)/C=C/c1ccc(O)c(O)c1)C(=O)O,-5.23%
11,O=C(O)CC(C(=O)O)C(CC(=O)O)C(=O)O (stereo not given),-9.72%
12,CCCCCCCCCCCCCCC1CO1 (stereo not given),-7.28%
13,Cc1c(N=C=O)cccc1N=C=O,6.1%
14,CCC(O)OC(O)CC (stereo not given),-7.55% and -1.85%
15,C/C=C\c1ccc(OC)cc1,-7.43%
16,CCO,-3.41%
17,c1ccc2c(c1)[nH]c1ccccc12,-10.3%
18,CCCCOCCO,5.22% and -6.35%
19,CC(=O)OC/C=C(\C)CCC=C(C)C,3.05%
20,Cc1ccc([N+](=O)[O-])cc1N,-8.34%

# Source: PubChem BioAssay (NCATS)
